Values joined by “and” are separate entries in the source; they are usually repeats but may differ in a detail not shown here. Equal entries are not always repeated. Results filed as inconclusive are left out. Unmarked numbers belong to inactive results. Active and inactive are the calls of the source. Unless noted, calls come from the whole dose curve; as a rule, active = well fitted curve in the direction sought with a large enough effect in the repeat runs; inconclusive = weak or mixed curves; inactive = no such curve, though single readings can be large; an effect the other way counts as inactive or inconclusive.
Target: Cytochrome P450 2C9 (Homo sapiens) (UniProt P11712)
Sequence (P11712 whole entry, looked up): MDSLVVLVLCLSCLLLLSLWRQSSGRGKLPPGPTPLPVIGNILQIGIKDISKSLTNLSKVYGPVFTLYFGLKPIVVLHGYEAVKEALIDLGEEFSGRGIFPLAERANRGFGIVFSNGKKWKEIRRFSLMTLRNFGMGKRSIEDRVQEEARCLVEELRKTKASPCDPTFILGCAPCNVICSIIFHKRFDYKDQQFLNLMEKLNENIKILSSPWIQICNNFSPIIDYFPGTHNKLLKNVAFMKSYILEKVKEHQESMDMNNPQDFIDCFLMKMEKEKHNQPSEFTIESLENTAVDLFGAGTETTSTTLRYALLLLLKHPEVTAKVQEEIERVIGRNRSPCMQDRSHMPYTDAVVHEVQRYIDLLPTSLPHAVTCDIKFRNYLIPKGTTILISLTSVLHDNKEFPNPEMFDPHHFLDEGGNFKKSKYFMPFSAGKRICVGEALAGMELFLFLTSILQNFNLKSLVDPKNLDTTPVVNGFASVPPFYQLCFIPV
Test: Cytochrome P450 family 2 subfamily C member 9 (CYP2C9) small molecule antagonists: luciferase biochemical (cell-free) qHTS assay (AID 1645842); note: nearly all actives have a fitted effect of over 55% in size; note: potency is the fitted concentration of half-maximal effect
Settings: P450-Glo CYP2C9 enzyme assay, luciferin luminescence; series mostly up to 57.4 µM; activity change, negative = inhibition: at the top concentration
Method in brief: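 P450-Glo CYP2C9 system: proluciferin substrate with enzyme in mix containing 0.4% BSA, 10 min at room temperature, then NADPH regeneration solution added and incubated 1 h at 37C. Detection reagent stopped reaction; luminescence read after 20 min as RLU.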
% is set by controls: 0 for no effect and ±100 for the full control effect.

SMILES	activity change, negative = inhibition [%]	Potency
Oc1ccccc1C=NCc1ccccc1	4.31	
CC(C)=CCOc1ccc(/C=C/C(=O)c2ccc(OCC=C(C)C)cc2OCC(=O)O)cc1		15.5 µM (active)
CN1CCN(CCC(=O)N2c3ccccc3Sc3ccc(C(F)(F)F)cc32)CC1	13.8	
C=C[C@H]1CN2CC[C@H]1C[C@H]2[C@H](O)c1ccnc2ccc(OC)cc12	1.49	
Nc1ccc(S(=O)(=O)Nc2cnc3ccccc3n2)cc1		15.5 µM (active)
O=C(NC1CCN(CCc2c[nH]c3ccccc23)CC1)c1ccccc1	6.12	
CCCCCCCCCCC[C@@H](C[C@@H]1OC(=O)[C@H]1CCCCCC)OC(=O)[C@H](CC(C)C)NC=O		2.75 µM (active)
CCCCc1cc2ccccc2c(OCCN(C)C)n1	-2.13	
CC(=O)Nc1ccc(OCC(O)CNC(C)C)cc1 (stereo unspecified)	11.3	
CCCCCCCCCCCCCCCC(=O)O	12.4	
CCc1oc2ccccc2c1C(=O)c1cc(I)c(O)c(I)c1		0.347 µM (active)
CCc1nn(CCCN2CCN(c3cccc(Cl)c3)CC2)c(=O)n1CCOc1ccccc1	1.98	
OC1C(O)C(O)C(O)C(O)C1O (stereo unspecified)	-6.53	
CCCCCCCCCCCCCCC[C@H](O)[C@@H](N)CO	16.4	
Oc1ccc(Cl)cc1Cc1cc(Cl)ccc1O		7.76 µM (active)
O=C1[C@H](CC[C@H](O)c2ccc(F)cc2)[C@@H](c2ccc(O)cc2)N1c1ccc(F)cc1		6.92 µM (active) and 9.52 µM (active)
CCCCCCCCCCCCOCCOCCOCCOCCOCCOCCOCCOCCOCCO		21.9 µM (active)
C=C1c2cccc(O)c2C(O)=C2C(=O)[C@]3(O)C(O)=C(C(N)=O)C(=O)[C@@H](N(C)C)[C@@H]3[C@@H](O)[C@H]12	0.599	
O=C(Nc1ccccc1)OCC(CN1CCCCC1)OC(=O)Nc1ccccc1 (stereo unspecified)		13.8 µM (active)
Oc1c(Cl)cc(Cl)c(Cl)c1Cc1c(O)c(Cl)cc(Cl)c1Cl		1.55 µM (active)
CN1CCc2cccc3c2[C@H]1Cc1ccc(O)c(O)c1-3	-25.9	
C=C[C@H]1CN2CC[C@H]1C[C@@H]2[C@@H](O)c1ccnc2ccc(OC)cc12	-4.04	
Cc1ccc(O)c([C@H](CCN(C(C)C)C(C)C)c2ccccc2)c1		inactive
CC(=O)O[C@]1(C(C)=O)CC[C@H]2[C@@H]3C=C(C)C4=CC(=O)CC[C@]4(C)[C@H]3CC[C@@]21C		12.3 µM (active)
CC(=O)NO	16.2	
Cc1ccc2c(Br)cc(Br)c(O)c2n1	0.798	
CCOc1ccc(NC(C)=O)cc1	6.5	
C[C@H]1[C@H]2CC[C@H]3[C@@H]4CC=C5C[C@@H](N(C)C)CC[C@]5(C)[C@H]4CC[C@]23CN1C	0.732	

Target: Papain (Carica papaya) (UniProt P00784)
Sequence (P00784 whole entry, looked up): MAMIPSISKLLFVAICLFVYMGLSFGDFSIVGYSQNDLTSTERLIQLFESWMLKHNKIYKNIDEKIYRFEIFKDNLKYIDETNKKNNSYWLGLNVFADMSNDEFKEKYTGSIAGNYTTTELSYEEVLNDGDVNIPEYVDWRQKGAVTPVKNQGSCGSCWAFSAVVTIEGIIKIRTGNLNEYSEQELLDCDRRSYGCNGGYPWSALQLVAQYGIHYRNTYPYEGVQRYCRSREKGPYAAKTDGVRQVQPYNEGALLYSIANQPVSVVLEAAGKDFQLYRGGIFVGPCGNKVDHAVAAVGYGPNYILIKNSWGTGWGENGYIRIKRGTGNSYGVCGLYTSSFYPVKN
Test: Primary qHTS assay for inhibitors of the protease papain (AID 1645873; active = well fitted curve in the direction sought with a large enough effect; an effect the other way counts as inactive or inconclusive;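 note: papain turnover of Z-FR-AMC read as the AMC fluorescence gain over 10 min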)
Settings: papain Z-FR-AMC cleavage, AMC fluorescence; series mostly up to 49.8 µM; activity change, negative = inhibition: at the top concentration

SMILES	activity change, negative = inhibition [%]
NC(N)=NCc1cccc(I)c1	-1.71
CN=C(N)NCCC[C@H](N)C(=O)O	-3.69
CCOC(=O)[C@H](CCc1ccccc1)N[C@@H](C)C(=O)N1[C@H](C(=O)O)C[C@H]2CCCC[C@@H]21	33.6
